NRP1-CendR mod – alters CendR peptide binding to human NRP-1; AID 602438; O14786; inhibition, % at 25 µM; 360,000 tested, 0.85% active; FAM-RPARPAR peptide binding to NRP-1, fluorescence polarization;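 active = inhibition or corrected inhibition above about 18%, plus a signal ratio from 0.5 to 1.5, limit read from the data, passing the limit was not always enough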
Target sequence (O14786 whole entry, looked up): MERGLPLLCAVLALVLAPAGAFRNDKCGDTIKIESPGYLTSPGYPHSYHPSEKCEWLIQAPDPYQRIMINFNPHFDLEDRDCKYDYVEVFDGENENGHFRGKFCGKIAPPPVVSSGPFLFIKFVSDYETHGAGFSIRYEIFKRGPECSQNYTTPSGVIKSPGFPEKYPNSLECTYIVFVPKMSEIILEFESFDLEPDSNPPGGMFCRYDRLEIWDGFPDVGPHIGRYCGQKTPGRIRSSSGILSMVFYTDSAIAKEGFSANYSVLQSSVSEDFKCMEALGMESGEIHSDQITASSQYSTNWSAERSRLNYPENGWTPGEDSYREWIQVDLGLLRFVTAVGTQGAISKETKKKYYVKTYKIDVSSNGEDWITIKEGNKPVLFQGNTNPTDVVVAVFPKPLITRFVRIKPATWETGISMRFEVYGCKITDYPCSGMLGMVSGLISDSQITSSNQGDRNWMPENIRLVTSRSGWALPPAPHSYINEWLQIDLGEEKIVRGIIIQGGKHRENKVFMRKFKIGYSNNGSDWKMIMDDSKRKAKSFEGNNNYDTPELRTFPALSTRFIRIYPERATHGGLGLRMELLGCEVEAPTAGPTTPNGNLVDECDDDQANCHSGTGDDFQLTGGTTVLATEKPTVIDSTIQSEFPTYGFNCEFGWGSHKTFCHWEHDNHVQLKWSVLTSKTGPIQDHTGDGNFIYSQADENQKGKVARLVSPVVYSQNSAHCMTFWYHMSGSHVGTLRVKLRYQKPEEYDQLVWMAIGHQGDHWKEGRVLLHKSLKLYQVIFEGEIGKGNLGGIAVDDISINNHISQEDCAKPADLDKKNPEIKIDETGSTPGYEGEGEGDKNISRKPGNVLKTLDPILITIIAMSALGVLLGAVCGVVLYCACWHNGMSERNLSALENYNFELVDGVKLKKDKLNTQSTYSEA
RAD52 anneal inh – RAD52 (human) annealing inhibition; P43351; recombinant RAD52 DNA annealing, FRET fluorescence; inhibition, % at 18.7 µM; 360,000 tested, 0.46% active; AID 651710;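 active = every replicate showing at least 50% inhibition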
miR-122 sensor – miR-122 inhibition in Huh7 cells; AID 602342; Huh7 miR-122 Renilla luciferase sensor, 48 h; neutral wells = 0, positive control = 100; 340,000 tested, 0.3% active; activation (reporter increase), % at 12.5 µM;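 active = mean replicate activation score at least 90 and every replicate individually at or above 90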;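 note: higher luciferase means less miR-122 activity so hits act as miR-122 inhibitors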
N-glyco inh – N-linked glycosylation inhibition; D54 ERlucT glycosylation luciferase reporter, 24 h; percent of 100 nM tunicamycin response; reporter increase, % at 12.5 µM; 360,000 tested, 0.23% active;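 active = mean luciferase reporter signal, scaled so untreated is 0 and the glycosylation-blocking control 100, at or above a set limit in every replicate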;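 note: luciferase carries N-glycosylation sites so blocking glycosylation raises the light; 0% = median of neutral control wells and 100% = median of 100 nM tunicamycin wells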
FID counter – counter-screen for HCV NS3 helicase inhibitors: DNA intercalator displacement. DNA fluorescent intercalator displacement, fluorescence. inhibition, % at 7.9 µM. 290,000 tested, 0.17% active; in the data active = inhibition above about 37%;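 note: 0% = vehicle and 100% = reference compound; higher means more ethidium bromide displaced from hairpin DNA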
RAD54 inh – inhibitors of human RAD54 branch migration; RAD54 Holliday junction branch migration, FAM/BHQ fluorescence; 360,000 tested, 0.14% active; inhibition, % at 10.4 µM; Q92698;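 active = mean normalized replicate activity at least 40 and at least half of replicates scoring 40 or more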;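 note: 0% = median of neutral control wells and 100% = median of positive control wells; inhibitors cause a drop in the FAM fluorescence signal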
DNA binder FP – counter-screen for RAD52 inhibitors: DNA binding compounds; 1,000 tested, 8% active; AC50, µM; Salmon sperm DNA/acridine orange FP displacement; shares compounds with RAD52 anneal inh; AID 652128;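 active = fitted half-maximal concentration for signal loss at or below twice the highest dose tested, in every separate run, actives reach about 64 µM in these data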
Starred values were filed as active, the others as inactive; i = inactive; ? = inconclusive; . = no result shown; [ ] = remark or other dose. Only some compounds are listed: those with a hit (about 1.5% of all), similar ones and a draw of the others.

SMILES	NRP1-CendR mod	RAD52 anneal inh	miR-122 sensor	N-glyco inh	FID counter	RAD54 inh	DNA binder FP
CN(C)CCCN(C(=O)c1ccco1)c1nc2cc3c(cc2s1)OCO3	6.5	54.4*	4.9	5.8	14.4	41.2	i
CCN1CCN(c2ccc(N=Cc3ccc(O)cc3O)cc2)CC1	-46.6	91.1*	.	-1.4	17.2	.	i
C/C=C/c1ccc([C@H]2[C@@H](CO)N(CC3CC3)C23CN(C(=O)COC)C3)cc1	.	24.0	.	.	.	.	.
CC1=Nc2cc(C(=O)NCCCN3CCN(C)CC3)ccc2Sc2ccc(C)cc21	19.2	77.3*	-0.9	-0.8	10.8	9.1	i
CC(C)NC(=O)Nc1ccc2c(c1)C(=O)N([C@@H](C)CO)C[C@H](C)[C@H](CN(C)Cc1ccc(Cl)c(Cl)c1)O2	.	.	35.4[16.7 µM]	.	.	0.7	.
O=C(O)c1cccc2c1C(=O)c1ccc(-c3ccc(OC(F)(F)F)cc3)cc1S2(=O)=O	3.1	-18.6	-4.4	1.8	.	9.7	.
CCCCCCCCCCCCCCCC[N+](C)(C)CCl	-4.8	87.8*	-1.5	-7.3	.	.	31.5µM*
CN(C)c1ccc(/C=N/n2c(C3CCCCC3)n[nH]c2=S)cc1	5.2	97.4*	-1.7	-4.6	-33.8	-14.1	i
CN(C)c1ccc2c(c1)[C@H]1C[C@H](CC(=O)N3CCCCC3)O[C@H](CO)[C@H]1O2	.	-73.8	.	.	.	.	.
COc1cccc2c3cccc(OC)c3c3[nH]cnc3c12	-2.1	85.8*	.	?	.	.	i
C[C@@H]1ON(C)[C@H]2C[C@H]3c4cc(-c5cc6ccccc6o5)ccc4CCN3C[C@@H]12	.	68.3*	.	.	.	.	i
CCN(CC)CCCNC(=O)CCC(=O)Nc1ccc2nc(N3CCCCC3)cc(C)c2c1	-7.8	26.7	11.5	0.3	29.8	.	.
CCOc1cc(N2CCC(O)CC2)ccc1Nc1ncc2c(n1)N(C)c1ccccc1C(=O)N2C	.	0.0	.	.	.	.	.
Cc1ccc[n+](CC(=O)Nc2ccc(N(C)C)cc2)c1	19.4	78.4*	-4.0	1.0	7.9	-5.8	i
COc1cc(C(=O)N2CCC(N3CCN(C)CC3)CC2)ccc1Nc1ncc2c(n1)N(C)c1ccccc1C(=O)N2C	.	76.7*	.	.	.	.	i
COc1cc(NS(C)(=O)=O)ccc1Nc1c2ccccc2nc2ccccc12	2.0	54.9*	-24.6	-6.6	.	55.8*	i
COc1cccc(-c2ccc([C@H]3[C@H](CO)N4CCCCN(C(=O)NC(C)C)C[C@@H]34)cc2)c1	.	-5.8	-3.5[16.7 µM]	.	.	3.8	.
CCN(CC)CCN(Cc1cc2cc3c(cc2[nH]c1=O)OCCO3)C(=S)NCCCN(C)C	3.1	54.4*	-1.8	2.0	2.2	0.8	i
CCOc1ccc(NCc2cccn2-c2nnc(N3CCC(C(=O)NCCCN4CCCCC4C)CC3)s2)cc1 (configuration not stated)	14.1	79.9*	5.4	-1.1	26.2	13.2	i
CCCN(CCC)CCCNC(=S)Nc1ccc2nc(N3CCN(CC)CC3)cc(C)c2c1	-1.4	97.2*	.	-1.7	36.5	.	i
CN(C)CCN(C(=O)c1ccc2ccccc2c1)c1nc2cc3c(cc2s1)OCO3	4.1	66.5*	-4.6	-4.4	.	32.5	i
O=C(C[C@@H]1CC[C@H](NS(=O)(=O)c2ccccc2)[C@@H](CO)O1)N1CCC(Cc2ccccc2)CC1	.	0.4	.	.	.	.	.
CN(CC(=O)Nc1ccc(S(=O)(=O)N2CCCC2)cc1)CC(=O)Nc1cccc(F)c1	-5.6	58.3*	-3.8	-4.1	-1.5	-1.9	i
Cc1ccc2sc(N(CCCN(C)C)C(=O)CN3C(=O)c4ccccc4C3=O)nc2c1C	7.6	68.9*	-14.6	-0.8	28.1	19.7	i
COc1ccc(NC(=O)Nc2cccc3c2O[C@@H](CN(C)S(=O)(=O)c2cn(C)cn2)[C@@H](C)CN([C@@H](C)CO)C3=O)cc1	.	1.8	1.8[16.7 µM]	.	.	5.3	.
SMILES	NRP1-CendR mod	RAD52 anneal inh	miR-122 sensor	N-glyco inh	FID counter	RAD54 inh	DNA binder FP
CCC1(c2ccccc2)NC(=O)N(CC(=O)Nc2ccccc2N2CCCCC2)C1=O (configuration not stated)	-3.8	-4.3	.	1.6	-42.0	11.7	.
NC(N)=Nc1cc2ccccc2c2ccccc12	.	55.9*	.	.	18.6	.	i
O=C(N/N=C/C=C/c1ccccc1)c1ccccn1	7.9	-15.0	.	-0.9	-11.4	.	.
COc1ccccc1CNC(=O)C[C@H]1C[C@H]2c3cc(NS(=O)(=O)c4ccc(F)cc4)ccc3O[C@H]2[C@H](CO)O1	.	2.4	-3.5[16.7 µM]	.	.	2.1	.
C[C@@H]1CN([C@@H](C)CO)C(=O)Cc2cc(NS(=O)(=O)c3cn(C)cn3)ccc2O[C@@H]1CN(C)S(C)(=O)=O	.	0.1	-7.2[16.7 µM]	.	.	-4.2	.
C[C@@H]1CN([C@H](C)CO)S(=O)(=O)c2ccc(C3=CCCCC3)cc2O[C@H]1CN(C)Cc1cccc(C(=O)O)c1	.	4.9	21.0[16.7 µM]	.	.	5.0	.
C[C@@H]1CN([C@@H](C)CO)C(=O)c2cc(NS(=O)(=O)c3ccccc3)ccc2O[C@@H]1CN(C)Cc1ccc2c(c1)OCO2	.	13.6	15.0[16.7 µM]	.	.	-6.1	.
Cc1ccc(S(=O)(=O)Nc2ccc3c(c2)CC(=O)N([C@@H](C)CO)C[C@@H](C)[C@@H](CN(C)S(=O)(=O)c2cn(C)cn2)O3)cc1	.	5.5	3.5[16.7 µM]	.	.	0.7	.
O=C(C[C@@H]1CC[C@@H](NC(=O)C2CC2)[C@@H](CO)O1)NC1CCC1	.	-6.2	3.5[16.7 µM]	.	.	-5.5	.
Cc1nn(-c2ccccc2)c(C)c1C(=O)OCC(=O)N(C)C1CCS(=O)(=O)C1 (configuration not stated)	9.5	2.1	.	-4.5	-3.8	.	.
O=C(C1CCCC1)N1CCC(CC2CC(c3ccc(Cl)cc3)=NO2)(C(=O)NCC2CCCCC2)CC1 (configuration not stated)	18.3	99.3*	1.5	-1.6	-31.2	0.7	i
C[C@@H]1CCCCO[C@@H](CN(C)Cc2ccc(C(=O)O)cc2)[C@@H](C)CN([C@H](C)CO)C(=O)c2cc(NS(=O)(=O)c3ccc(Cl)cc3)ccc2O1	.	5.8	3.3[16.7 µM]	.	.	-3.0	.
O=S1(=O)CCOC[C@H](Cc2ccccc2)N1Cc1cccc(Cl)c1	13.2	-6.6	-1.8	-2.5	.	7.6	.
COc1ccc(/C=N/NC(=O)c2cccnc2)cc1CSc1nc2ccccc2s1	2.6	.	32.5	11.8	-9.1	0.9	.
COc1ccc(-c2cc(NC=O)c3ncc(-c4cccc(C(=O)NCCN(C)C)c4)n3c2)c(OC)c1	-16.7	56.8*	-2.0	-7.7	.	31.8	i
CCCCCCCCCC[n+]1cccc2c3ccccc3ccc21	4.0	72.1*	.	18.9	9.8	.	i
C[C@H]1CCCCO[C@@H](CN(C)C(=O)CCCN(C)C)[C@@H](C)CN([C@@H](C)CO)C(=O)c2cc(NC(=O)c3ccccc3)ccc2O1	.	17.0	-1.4[16.7 µM]	.	.	4.0	.
C[N+](C)(C)CC(=O)N/N=C/c1c2ccccc2cc2ccccc12	-1.4	94.3*	.	4.7	27.7	91.9*	55.2µM*
COc1cc(NC(=O)c2ccc(N3CC4CC(C3)c3cccc(=O)n3C4)c(NC(=O)c3ccncc3)c2)cc(OC)c1OC (configuration not stated)	-1.9	84.8*	-6.0	8.5	-65.3	1.5	i
COc1ccc(Cl)c2sc(N(CCN(C)C)C(=O)c3ccc4c(c3)OCCO4)nc12	12.9	91.0*	.	-2.0	.	.	i
CCC(=O)N1CC(=O)N2[C@H](CO)[C@H](c3ccc(-c4cccnc4)cc3)[C@H]2C1	.	3.4	.	.	.	.	.
C[C@]12C(=O)N(c3ccc(F)cc3)C(=O)N1[C@@H]1c3ccccc3OC[C@@H]1[C@H]2c1ccccc1	3.3	-13.9	-7.6	-2.5	-34.5	1.9	.
